# Measurements from PubChem BioAssay.
# System: Noggin (protein binding on small-molecule microarray)
# Assay: Noggin binders on small-molecule microarray, primary screen, biochemical, 635/667 nm fluorescence (AID 1095);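 further: score merges 667 nm feature fluorescence with signal to noise over triplicate slides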
# Conditions: 635 nm fluorescence, higher = more signal
row,SMILES,composite z-score
1,Oc1ccc2cc[n+](Cc3sc4ccccc4c3Cl)cc2c1,0.311
2,C=C[C@H](OC)[C@@H](OC(=O)Nc1ccc(OC)cc1)c1ccc(O)c(F)c1,-0.932
3,O=C1C2C=CC(C(O)c3cc(C(F)(F)F)cc(C(F)(F)F)c3)N(n3cnnc3)C2C(=O)N1Cc1ccccc1 (stereo not drawn),-0.267
4,CCC(CC)C(O)C1C=CC2C(=O)NC(=O)C2N1Nc1ccc(Cl)cc1Cl (stereo not drawn),-0.284
5,COc1cc(C(O)C2C=CC3C(=O)NC(=O)C3N2Nc2ccccn2)cc(OC)c1OC (stereo not drawn),0.0228
6,CC(C)C(CO)N1C(=O)[C@@H]2C3C(=O)OCCC/C=C\[C@H]3OC23C=CCN(CCN2CCOCC2)C(=O)[C@@H]13 (stereo partly drawn),0.0867
7,C=CCN1C(=O)[C@@]2(CC=C)N=C(c3ccc(OCCCO)cc3)O[C@H]2c2ccccc21,1.33
8,COC(=O)[C@@]1(Cc2ccccc2)N=C(c2ccc(OCCCO)cc2)O[C@H]1c1ccccc1,0.0302
9,C=C(COC)/C(=C/C[C@@H](OC(=O)c1ccncc1)c1ccc(CO)o1)c1cc(C(=O)OC)ccc1OC,1.68
10,CN(C)CCCC[C@@H]1NC(=O)[C@H]2C[C@@H](C(=O)NCCCCCCN)[C@@H](c3ccc(O)cc3)N2C1=O,1.84
11,CO[C@H]1O[C@H](CO)[C@@H](OC(=O)Nc2ccc(Oc3ccccc3)cc2)[C@H](OC(=O)Nc2ccc3c(c2)OCO3)[C@H]1OC(=O)Nc1ccc2c(c1)OCO2,0.39
12,Cc1ccc(S[C@]2(C(=O)NC3CC3)CC(=O)N(Cc3ccccc3)[C@@H]2c2ccc(CO)cc2I)cc1,-0.809
13,CCCC#C[Si](O[C@H](CC)c1cn(Cc2cccc(Cl)c2)nn1)(C(C)C)C(C)C,0.476
14,COCC(=C=CC[C@@H](O)c1cccc(OCCO)c1)C[C@@H](O)c1ccccn1,0.657
15,CC(C)C[C@@H]1NC(=O)[C@H](C(C)C)NC(=O)[C@@]23C(=O)N[C@@H](Cc4ccccc4)C2[C@H](C)[C@@]2(C)O[C@H]2C3/C=C/CC/C=C/CNC1=O (stereo partly drawn),0.782
16,[N-]=[N+]=Nc1ccccc1[C@@H]1OC(c2ccc(OCCCO)cc2)=N[C@]1(Cc1ccccc1)C(=O)N1CCOCC1,0.328
17,COc1ccc([Si](C)(C)[C@H]2[C@H](CCO)O[C@@]3(C(=O)N(Cc4ccc(N(C=O)c5ccccc5)cc4)c4ccccc43)[C@@H]2C)cc1,0.0352
18,CC(C)=CCCC(C)=CC(O)C1C=CC2C(=O)N(C)C(=O)C2N1Nc1ccccc1 (stereo not drawn),0.411
19,COc1cc(NN2C(C(O)c3ccco3)C=CC3C(=O)N(c4ccccc4)C(=O)C32)cc(OC)c1OC (stereo not drawn),0.0945
20,C=CC[C@@]1(C(=O)NCCN2CCOCC2)N=C(c2ccc(OCCCO)cc2)O[C@@H]1c1ccccc1N=[N+]=[N-],0.26
21,COC(=O)[C@@]1(Cc2ccccc2)[C@H]2c3cc(C(=O)N4CCCC4)n(Cc4ccc(S(C)(=O)=O)cc4)c3C[C@H]2CN1C(=O)c1ccccc1,0.0689
22,C=CCNC(=O)[C@@H]1[C@H]2C(=O)O[C@H](c3ccccc3)[C@H](c3ccccc3)N2[C@H](c2ccc(O)cc2)[C@@]12C(=O)N(C(=O)OCCOC)c1ccc(C#CCNC(N)=O)cc12,1.12
23,CCOC(=O)C1=CC[C@@H](c2ccccc2)N(S(=O)(=O)c2ccc(C)cc2)[C@H]1c1ccccc1C,0.72
24,C=CCNC(=O)[C@@H]1[C@H]2C(=O)O[C@H](c3ccccc3)[C@H](c3ccccc3)N2[C@H](c2ccc(O)cc2)[C@@]12C(=O)Nc1ccc(C#CCNC(N)=O)cc12,0.385
25,O=C(NCCN1CCOCC1)[C@@H]1c2ccccc2C(=O)N(C2CCCCC2)[C@H]1c1ccc(CO)cc1,-0.562
26,CCCCCCc1nc(-c2cc(C)c(OC)c(C)c2)cc2c1[Si](C(C)C)(C(C)C)OC2,0.187
27,C=CCNC(=O)[C@H]1[C@@H]2C(=O)O[C@@H](c3ccccc3)[C@@H](c3ccccc3)N2[C@@H](c2ccccc2OCCO)[C@]12C(=O)Nc1ccc(C#CCC(C(=O)OC)C(=O)OC)cc12,0.897
28,CC(=O)n1cc(C(O)C2C=CC3C(=O)N(c4ccccc4)C(=O)C3N2Nc2ccc([N+](=O)[O-])cc2)c2ccccc21 (stereo not drawn),-0.386
